Source: PubChem (several laboratories)
NadD inh: inhibitors of S. aureus NadD, primary screen, biochemical, colorimetric, uHTS. purified NadD enzyme, colorimetric absorbance read-out. inhibition, % at 20 µM. 360,000 compounds, 0.78% hits. AID 602399, 2012; in the data active = inhibition above about 26%
FAS TE block: FAS thioesterase domain inhibitors, primary screen, biochemical, fluorescence intensity, uHTS; Fatty acid synthase (Homo sapiens), P49327; recombinant FAS-TE, OMFH fluorogenic substrate, fluorescence endpoint; inhibition, % at 15 µM; 360,000 compounds, 0.67% hits; AID 602261, 2012;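 active = compounds whose normalised, plate-corrected inhibition of enzyme fluorescence in the single-dose primary screen is 50% or more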;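 also: 0% = DMSO with enzyme and 100% = substrate without enzyme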
Myeloid diff 2: induction of myeloid progenitor differentiation, primary screen, cell-based, flow cytometry, MLPCN library. ER-HoxA9 myeloid progenitors, lysozyme-GFP differentiation. calls only at 10 µM. 360,000 compounds, 1% hits. AID 624256, 2012;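 active = normalized GFP-positive differentiation at or above the plate's own cutoff, the solvent-only control mean plus 3 SD; inconclusive = no clear call, values can overlap the other calls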;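 also: cells exposed to compound for four days before flow analysis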
NRP1-CendR mod: modulators of CendR peptide binding to NRP-1, primary screen, biochemical, fluorescence polarization, uHTS; inhibition, % at 25 µM; Neuropilin-1 (Homo sapiens), O14786; AID 602438, 2012; FAM-RPARPAR peptide binding to NRP-1; 360,000 compounds, 0.85% hits;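 active = inhibition or corrected inhibition above about 18%, plus a signal ratio from 0.5 to 1.5, limit read from the data, passing the limit was not always enough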
Target sequence (O14786 whole entry, looked up): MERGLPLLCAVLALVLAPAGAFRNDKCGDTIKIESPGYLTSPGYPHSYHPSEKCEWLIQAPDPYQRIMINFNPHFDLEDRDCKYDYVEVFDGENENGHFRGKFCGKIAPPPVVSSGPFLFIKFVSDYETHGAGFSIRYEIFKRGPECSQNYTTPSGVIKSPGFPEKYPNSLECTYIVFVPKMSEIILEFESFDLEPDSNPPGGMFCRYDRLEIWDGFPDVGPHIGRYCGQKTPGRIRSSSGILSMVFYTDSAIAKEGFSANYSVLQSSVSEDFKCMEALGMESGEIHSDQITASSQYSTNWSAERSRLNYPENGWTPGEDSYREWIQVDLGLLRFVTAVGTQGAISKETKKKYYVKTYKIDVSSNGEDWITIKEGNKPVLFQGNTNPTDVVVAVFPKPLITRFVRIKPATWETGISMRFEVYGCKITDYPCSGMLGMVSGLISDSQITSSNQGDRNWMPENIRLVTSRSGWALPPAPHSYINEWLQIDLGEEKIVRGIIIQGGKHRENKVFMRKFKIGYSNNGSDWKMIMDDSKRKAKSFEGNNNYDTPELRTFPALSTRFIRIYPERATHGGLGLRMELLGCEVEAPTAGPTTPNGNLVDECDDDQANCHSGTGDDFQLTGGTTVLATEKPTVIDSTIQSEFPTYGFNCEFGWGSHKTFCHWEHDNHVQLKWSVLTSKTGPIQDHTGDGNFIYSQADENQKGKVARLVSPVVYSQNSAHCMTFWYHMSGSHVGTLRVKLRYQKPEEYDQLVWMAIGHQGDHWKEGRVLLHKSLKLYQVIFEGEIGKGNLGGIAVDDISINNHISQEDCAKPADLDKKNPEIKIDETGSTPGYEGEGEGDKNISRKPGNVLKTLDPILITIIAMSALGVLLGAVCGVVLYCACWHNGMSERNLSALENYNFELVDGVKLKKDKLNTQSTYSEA
CRFR2-BP antag: antagonists of CRF-BP/CRF-R2 complex, primary screen, cell-based, HEK293, calcium dye fluorescence, uHTS. CRF-induced calcium fluorescence. inhibition, % at 11.8 µM. 350,000 compounds, 0.59% hits;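 active = inhibition of the ligand-induced calcium signal above about 50% at the single tested concentration, limit read from the data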
NadD inh conf: inhibitors of S. aureus NadD, confirmation, biochemical, colorimetric, single concentration; 2,000 compounds, 13% hits; inhibition, % at 20 µM; shares compounds with NadD inh; purified S. aureus NadD, colorimetric enzyme assay; in the data active = inhibition mostly above about 42%, no sharp cut-off; inactive = mostly below about 42%
* marks the source's active call; other numbers are inactive results. Only some compounds are listed: those with a hit (about 3.6% of all), similar ones and a draw of the others.

For CC(C)c1ccc(Nc2nnc(SCC(=O)Nc3ncc(S(=O)(=O)c4ccc([N+](=O)[O-])cc4)s3)s2)cc1 the results were NadD inh 36.3*, FAS TE block -18.1, Myeloid diff 2 inactive, NRP1-CendR mod -4.9, CRFR2-BP antag 9.9 and NadD inh conf 9.0.
For O=c1c2ccccc2c(/C=N/c2nnc(Cc3ccccc3)s2)c(O)n1-c1ccc(Cl)cn1 the results were NadD inh 47.8*, FAS TE block 45.0, Myeloid diff 2 inactive, NRP1-CendR mod -199.4, CRFR2-BP antag -44.5 and NadD inh conf -2.8.
Screening O=C(Nc1ccccc1C(F)(F)F)C1CCN(C(=O)c2cccs2)CC1 returned NadD inh -2.4, FAS TE block -4.1, Myeloid diff 2 inactive, NRP1-CendR mod -4.2 and CRFR2-BP antag -5.0.
`COc1cc(/C=C2/N=C(c3ccccc3)OC2=O)c(F)cc1OCc1ccccc1` gave NadD inh 38.8*, FAS TE block 12.7, Myeloid diff 2 inactive, NRP1-CendR mod -3.6, CRFR2-BP antag 1.3 and NadD inh conf 6.1.
CC(=O)NC(CC(=O)Nc1cccc(S(=O)(=O)N2CCCCC2)c1)c1ccccc1 (stereo not given) was read as NadD inh -8.8, FAS TE block 0.6, Myeloid diff 2 inactive, NRP1-CendR mod 18.1 and CRFR2-BP antag 14.7.
`CCCCN1C2=C(C(=O)CCC2)C(c2ccc(Cl)c(Cl)c2)C2=C1c1ccccc1C2=O` (stereo not given) gave NadD inh 32.0*, FAS TE block 25.1, Myeloid diff 2 inactive, NRP1-CendR mod -6.4, CRFR2-BP antag 21.8 and NadD inh conf 8.4.
`Cc1cscc1-c1ccc(C(=O)Nc2c(C)cccc2C)o1` gave NadD inh 30.7*, FAS TE block 7.7, Myeloid diff 2 inactive, NRP1-CendR mod -5.1 and NadD inh conf 37.6.
`Cc1cccc(/C=N/NC(=O)c2cc(-c3cccnc3)nc3c2c(C)nn3-c2ccccc2)c1` gave NadD inh 36.5*, FAS TE block 15.2, Myeloid diff 2 inactive, NRP1-CendR mod -4.6, CRFR2-BP antag -13.6 and NadD inh conf 6.9.
`Cc1noc(/C=C/c2ccco2)c1S(=O)(=O)N1CCC(C(=O)N(C)Cc2ccccc2)CC1` gave NadD inh 17.0, FAS TE block 12.9, Myeloid diff 2 inactive, NRP1-CendR mod -42.7 and CRFR2-BP antag -2.3.
For O=S(=O)(Nc1cccc(-c2cn3cccnc3n2)c1)c1ccccc1 the results were NadD inh 1.4, FAS TE block -4.8, Myeloid diff 2 inactive, NRP1-CendR mod 18.4 and CRFR2-BP antag -0.7.
Screening Cc1ccc(-c2ccc(/C=N\NC(=O)c3cc4c(ccc5ccccc54)o3)o2)cc1[N+](=O)[O-] returned NadD inh 44.5*, FAS TE block 14.1, Myeloid diff 2 inactive, NRP1-CendR mod -12.4, CRFR2-BP antag 1.2 and NadD inh conf 10.3.
CCC(C)C(=O)Nc1nc(C)c(-c2csc(Nc3cc(Cl)ccc3OC)n2)s1 (stereo not given) was read as NadD inh 32.4*, FAS TE block 15.5, Myeloid diff 2 inactive, NRP1-CendR mod -20.6, CRFR2-BP antag -3.7 and NadD inh conf 13.1.
O=C(/C=C/c1ccc(Cl)c([N+](=O)[O-])c1)Nc1ccc(NC(=O)c2ccco2)cc1 was read as NadD inh 3.6, FAS TE block 12.1, Myeloid diff 2 inactive, NRP1-CendR mod 2.6 and CRFR2-BP antag -2.0.
CN1OC[C@@H]2CN(Cc3ccccc3)[C@H](c3cccc(-c4ccc(C#N)cc4)c3)C[C@@H]21 was read as NadD inh 8.8, FAS TE block 33.6, Myeloid diff 2 inactive, NRP1-CendR mod -1.4 and CRFR2-BP antag 16.3.
COc1ccc(NC(=O)CSC2=C(C#N)C(c3ccco3)C(C(=O)Nc3nc4ccccc4s3)=C(C)N2)cc1 (stereo not given) was read as NadD inh 37.9*, FAS TE block 33.8, Myeloid diff 2 inactive, NRP1-CendR mod 7.3, CRFR2-BP antag -8.7 and NadD inh conf 10.6.
CN(CCC#N)C(=O)COC(=O)c1c2c(nc3ccccc13)/C(=C\c1ccco1)CC2 was read as NadD inh 41.8*, FAS TE block -2.4, Myeloid diff 2 inactive, NRP1-CendR mod -35.0, CRFR2-BP antag 4.2 and NadD inh conf 57.6*.
Screening CCc1ccccc1NS(=O)(=O)c1cc2c3c(c1)CCN3C(=O)CC2 returned NadD inh -1.5, FAS TE block -54.6, Myeloid diff 2 inactive, NRP1-CendR mod -0.8 and CRFR2-BP antag 6.0.
For Oc1ccccc1-c1nc(NCC2CCCO2)c2ccccc2n1 (stereo not given) the results were NadD inh -4.3, FAS TE block 24.0, Myeloid diff 2 inactive, NRP1-CendR mod -17.4 and CRFR2-BP antag -31.2.
For Cc1cccn2c(=O)c3cc(S(=O)(=O)c4ccc(F)cc4)c(=N)n(Cc4ccco4)c3nc12 the results were NadD inh 35.1*, FAS TE block 49.7, Myeloid diff 2 inactive, NRP1-CendR mod -70.6, CRFR2-BP antag 5.3 and NadD inh conf 6.9.
Screening CCOc1c(Cl)cc(CNc2ccc(N3CCCC3)cc2)cc1OC returned NadD inh 32.7*, FAS TE block 12.8, Myeloid diff 2 inactive, NRP1-CendR mod 3.1, CRFR2-BP antag 12.9 and NadD inh conf 2.3.
For CCn1c2ccccc2c2cc(NC(=O)COC(=O)c3cc(S(N)(=O)=O)c(Cl)cc3Cl)ccc21 the results were NadD inh 40.6*, FAS TE block 9.1, Myeloid diff 2 inactive, NRP1-CendR mod 0.0, CRFR2-BP antag -18.5 and NadD inh conf 26.4.
`Nc1ncnc2c1ncn2[C@@H]1O[C@H](CNC(=O)[C@@H](N)Cc2ccc(C(F)(F)F)cc2)[C@@H](O)[C@H]1O` gave NadD inh -1.5, FAS TE block -4.9, Myeloid diff 2 inactive, NRP1-CendR mod 5.4 and CRFR2-BP antag 4.7.
`CCOCCCn1c(=NC(C)=O)c(C#N)cc2c(=O)n3cccc(C)c3nc21` gave NadD inh 7.4, FAS TE block 24.8, Myeloid diff 2 inactive, NRP1-CendR mod -5.9 and CRFR2-BP antag -2.8.
`CCn1c2ccccc2c2cc(NC(=O)COC(=O)c3ccccc3O)ccc21` gave NadD inh 13.5, FAS TE block 8.3, Myeloid diff 2 inactive, NRP1-CendR mod -22.6 and CRFR2-BP antag 1.5.
N#CCC(=O)N/N=C/c1ccc(N2N=C(c3ccccc3)CC2c2ccccc2)cc1 (stereo not given) was read as NadD inh 48.7*, FAS TE block 11.8, Myeloid diff 2 active, NRP1-CendR mod -74.7, CRFR2-BP antag 0.1 and NadD inh conf 25.8.
CN(C)c1ccc(-c2cccc(C3CC=CC4C3C(=O)N(Cc3ccccc3)C4c3ccc(C(F)(F)F)cc3)c2)cc1 (stereo not given) was read as NadD inh 31.1*, FAS TE block 20.0, Myeloid diff 2 inactive, NRP1-CendR mod 2.8, CRFR2-BP antag 1.3 and NadD inh conf 12.7.
Screening Cc1nc(SCC(=O)NCc2ccco2)c2c3c(sc2n1)CCCC3 returned NadD inh 10.1, FAS TE block 9.4, Myeloid diff 2 inactive, NRP1-CendR mod -5.7 and CRFR2-BP antag 6.3.
